Screening results deposited in PubChem BioAssay by National Center for Advancing Translational Sciences (NCATS).
TbPYK inhibitor: inhibitors of Trypanosoma brucei pyruvate kinase | Q57TT1 | TbPYK enzyme, Kinase-Glo Plus ATP luminescence, 45 min | Potency, µM (highest dose often 76.8 µM), for the others: at the top dose activity, negative = inhibition, usual class: inhibitors | 410,000 compounds, 0.12% hits | AID 624173; further: potency means the concentration at half of the fitted maximal effect; on the % scale 0 is the no-effect control and ±100 the full control effect; nearly all actives have a fitted effect of over 50% in size
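Glycolytic pyruvate kinase of T. brucei was incubated with substrate, test compound and 130 uM ADP for 45 minutes at room temperature. Luminescent Kinase-Glo Plus signal was measured after 10 minutes.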
Shiga toxin inh: inhibitors of Shiga toxin in Vero cells; AID 2315; Vero cells, Shiga toxin protein synthesis inhibition reporter; 290,000 compounds, 9.2% hits; inhibition, % at 38.7 µM; in the data active means inhibition mostly above about 28%, no sharp cut-off; inactive means mostly below about 43%; further: 0% is about no effect
Cycloheximide cs: affects cycloheximide protein synthesis inhibition readout, counter-screen; cell reporter, cycloheximide protein synthesis inhibition counterscreen; max response, %; 300,000 compounds, 12% hits; in the data active means max response mostly above about 13%, no sharp cut-off; inactive means mostly below about 14%; further: read at 38.3 µM for the half of the compounds with a filed dose; 0% is about no effect
LmPK inhibitor: inhibitors of Leishmania mexicana pyruvate kinase; purified LmPK, Kinase-Glo ATP luminescence, 1 h; Potency, µM (highest dose often 57.5 µM), without a hit: at the highest dose activity change, negative = inhibition, hits mostly inhibitors; 290,000 compounds, 0.37% hits; AID 1721; further: potency means the concentration at half of the fitted maximal effect; on the % scale 0 is the no-effect control and ±100 the full control effect
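ATP generated from ADP (0.1 mM) and PEP (0.5 mM) by 0.1 nM LmPK over 1 h at room temperature (pH 7.2 imidazole buffer) was detected by coupled luciferase luminescence. Values were normalized to uninhibited and no-enzyme wells.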
Sm TGR block: blocks Schistosoma mansoni thioredoxin glutathione reductase; 360,000 compounds, 3% hits; AID 485364; purified TGR, DTNB reduction, TNB absorbance 405 nm; Q962Y6; Potency, µM (series often up to 114 µM), for the others: at the top dose activity change, negative = inhibition, most hits filed as inhibitors; further: potency means the concentration at half of the fitted maximal effect; on the % scale 0 is the no-effect control and ±100 the full control effect; nearly all actives have a fitted effect of over 60% in size
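Kinetic colorimetric format: TGR-catalysed, NADPH-driven DTNB reduction monitored via TNB absorbance. Enzyme dispensed at 20 nM; compound exposure 15 min at room temperature before reaction start.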
Giardia FBPA inh: inhibitors of Giardia lamblia fructose-1,6-bisphosphate aldolase. A8B2U2. purified Giardia FBPA. Potency, µM (titrated, usually from 59.6 µM), without a hit: at the highest dose activity, negative = inhibition, most hits filed as inhibitors. 290,000 compounds, 0.71% hits; further: potency means the concentration at half of the fitted maximal effect; on the % scale 0 is the no-effect control and ±100 the full control effect; nearly all actives have a fitted effect of over 55% in size
Target sequence (A8B2U2 whole entry, looked up): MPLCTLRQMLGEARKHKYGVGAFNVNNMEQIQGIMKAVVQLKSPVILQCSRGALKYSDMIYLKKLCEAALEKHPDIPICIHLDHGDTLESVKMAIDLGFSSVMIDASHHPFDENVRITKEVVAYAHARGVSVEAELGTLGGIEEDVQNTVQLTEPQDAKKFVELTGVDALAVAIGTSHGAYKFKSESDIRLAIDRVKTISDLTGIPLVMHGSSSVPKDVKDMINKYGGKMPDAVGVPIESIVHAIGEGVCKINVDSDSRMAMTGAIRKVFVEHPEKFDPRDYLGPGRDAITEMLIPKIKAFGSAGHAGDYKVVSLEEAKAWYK
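Giardia FBPA (40 nM reagent) was preincubated 10 min at RT with compound (up to 57.5 uM final), then substrate plus GAPDH/TPI/NAD/arsenate coupling system with diaphorase/resazurin was added; resorufin fluorescence (525/598 nm) was read after 20 min.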
An asterisk follows results filed as active; ? = inconclusive; . = not tested or not shown. This is one part of a sample in which hits are shown more often than they occur. Unless noted, the call rests on the fitted dose curve; in most records, active means well fitted curve in the direction sought with a large enough effect; inconclusive means small, poorly fitted or top-dose-only effect, or another doubt; inactive means no such curve, though single readings can be large; an effect the other way counts as inactive or inconclusive.

SMILES	TbPYK inhibitor	Shiga toxin inh	Cycloheximide cs	LmPK inhibitor	Sm TGR block	Giardia FBPA inh
COc1ccc2nc(NC(=O)c3cc(=O)c4ccccc4o3)sc2c1	2%	.	.	.	8%	.
COCC(=O)Nc1cc(C(=O)NCCc2ccccc2)ccc1Cl	5%	74*	86*	4%	38%	-4%
CC1CN(c2nnc(NC(=O)c3ccccc3)s2)CC(C)O1 (stereo not drawn)	-2%	62*	23	-1%	-8%	-5%
Cc1ccc(-c2cc(N)n(-c3ccc(F)cc3)n2)cc1	0%	67*	49*	-6%	16%	-3%
O=C(Nc1ccccn1)C1CCN(S(=O)(=O)c2cccs2)CC1	-4%	-9	-5	2%	-26%	-1%
O=C(CSc1nnc(-c2cccs2)o1)Oc1ccccc1	-5%	.	.	.	0%	.
Cc1ccc2nc(COc3ccc(Cl)cc3)cc(=O)n2c1	-2%	98*	41*	-8%	0%	4%
CC(C)(C)C(=O)Nc1cccc(C(=O)OCc2cc(=O)n3nc(C4CC4)sc3n2)c1	-3%	.	.	.	2%	.
O=C(N/N=C/c1ccc(OCc2ccccc2)cc1)c1ccncc1	1%	81	13*	-1%	-3%	0%
COc1ccccc1NC(=O)Nc1ccccc1N1CCOCC1	-3%	31	13	-2%	3%	-3%
COc1ccc(-c2coc3cc(O[C@@H]4O[C@H](CO)[C@@H](O)[C@H](O)[C@H]4O)ccc3c2=O)cc1	-1%	.	.	.	.	.
Nc1nnc(CC(=O)N/N=C/c2ccc(-c3cccc(C(=O)O)c3)o2)s1	2%	142*	61*	-5%	-31%	-15%
CCS(=O)(=O)N1Cc2ccccc2CC1C(=O)Nc1nc(C)cs1 (stereo not drawn)	4%	85*	43*	3%	-2%	-3%
CCOc1ccc(OCCSc2nnnn2-c2ccccc2)cc1	5%	-7	-1	-5%	-14%	1%
COc1ccc(/C=C/C(=O)c2ccc(NC(=O)c3cccs3)cc2)cc1OC	-3%	70*	22*	-4%	2%	-5%
CCS(=O)(=O)Nc1cc(-c2nc3cccnc3s2)ccc1C	-5%	87*	66*	-11%	1%	-4%
COCC1CCN(C(=O)c2cc(COc3ccc(OC)c4ccccc34)on2)C1 (stereo not drawn)	-3%	.	.	.	.	.
Cc1cccc(NC(=O)CSc2ncnc3sc(C)c(C)c23)n1	4%	-7	-2	-8%	3%	.
CN1c2ccccc2C(C)(C)C12C=Cc1cc(O)ccc1O2 (stereo not drawn)	?	54	21*	-2%	?	-29%
CCOC(=O)C1=C(CS(=O)(=O)c2ccc(F)c(C)c2)NC(=O)NC1c1ccccc1OC (stereo not drawn)	-2%	.	.	.	-1%	.
COc1ccc(CNC(=O)Nc2cc(C)cc(C)c2)cc1	2%	48*	24*	3%	9%	1%
COCCNC(=O)c1ccc2c(c1)C(=O)c1ccccc1-2	11%	19	10	2%	-25%	-3%
CCCOC(=O)c1ccc(NC(=O)C2C3C=CC(O3)C2C(=O)O)cc1 (stereo not drawn)	-14%	50	32*	1%	20µM*	9%
COc1ccc(OCC(=O)NCCC2=CCCCC2)c([N+](=O)[O-])c1	-15%	-5	5	4%	-3%	-11%
COc1ccc2cc3cc(C(=O)N4CCN(C5CCCCC5)CC4)oc3nc2c1	-6%	7	6	6%	0%	.
SMILES	TbPYK inhibitor	Shiga toxin inh	Cycloheximide cs	LmPK inhibitor	Sm TGR block	Giardia FBPA inh
O=C(c1ccc(Br)cc1)C1CCc2occc2C1=O (stereo not drawn)	-1%	42	19	2%	56µM*	-19%
COc1cc2oc(-c3ccc(O)cc3)cc(=O)c2c(O)c1OC	-3%	25	10*	4%	-10%	-11%
COc1ccc(C(=O)Nc2ccc(NC(=O)c3cccc(OC)c3)cn2)cc1	-5%	28	8	1%	7%	8%
Cc1ccc(NC(=O)c2ccc3nsnc3c2)c(C)c1	-9%	35*	30*	0%	2%	-9%
Cc1c(NS(C)(=O)=O)cccc1-c1nc2cccnc2s1	0%	154*	32*	-1%	5%	2%
O=C(c1cc(C2CC2)on1)N1CCN(c2ccccc2)CC1	3%	47*	24*	-1%	-16%	-4%
O=C(C1CC1)N1CCc2cc(Br)cc(S(=O)(=O)NCc3ccco3)c21	-4%	53*	28*	6%	?	-10%
C/C(CC(=O)Nc1ccc2c(c1)OCO2)=N\NC(=O)OC(C)(C)C	3%	-5	18	-2%	-11%	0%
CN(C[C@H](Cc1ccccc1)N(C[C@H](Cc1cccc2ccccc12)N(CCc1ccccc1)N=O)N=O)N=O	-7%	-7	-5	-1%	35µM*	-9%
CCOc1ccc(NC(=O)Nc2cccn(Cc3ccccc3)c2=O)cc1	-4%	33	31*	-3%	.	?
Cc1nc(/C(N)=N/OC(=O)c2cccc(Cl)c2)c(C(F)(F)F)o1	1%	37	11*	-7%	-1%	1%
COc1ccc(C(c2nnnn2C(C)(C)C)N2CCN(c3nc4ccccc4s3)CC2)cc1 (stereo not drawn)	-8%	-9	-4	5%	-14%	-1%
Cc1ccsc1/C=N/NC(=O)C(N)=O	-15%	73	35*	1%	-5%	-3%
Cc1ccc(C(=O)CCNc2ccccc2)o1	4%	76*	27*	-4%	25µM*	-3%
Cc1ccc(OCc2cc(C(=O)NCC(C)(C)N3CCOCC3)no2)cc1C	5%	-20	-2	-8%	-10%	.
COc1ccc(NC(=S)NC(=O)C2CCCCC2)cc1	3%	-5	-3	-5%	-16%	.
CC/C(C)=N/N1C(=O)c2ccccc2NC1(C)CC (stereo not drawn)	-2%	77*	30*	1%	2%	6%
Cc1ccc(NC(=O)CCn2c(=O)c3cccn3c3ccccc32)c(Cl)c1	1%	.	.	.	-14%	.
CC(C)CN1C(=O)/C(=C/c2cccs2)NC1=S	-14%	13	11	4%	-10%	-10%
CCS(=O)(=O)N1CCc2cc(C(=O)NC(C)c3ccccc3)ccc21 (stereo not drawn)	-3%	.	.	.	5%	.
COc1ccc(C2CC(=O)N(Cc3ccccc3)c3c2c(C)nn3-c2nc(C)cc(C)n2)c(OC)c1 (stereo not drawn)	-8%	.	.	.	8%	.
CCCc1cc(=O)[nH]c(SCC(=O)c2cc(C)n(CC3CCCO3)c2C)n1 (stereo not drawn)	0%	.	.	.	.	.
